# Results: PubChem BioAssay AID2577 (National Center for Advancing Translational Sciences (NCATS), 2010)
# Calls of active or inactive are those of the source. The call rests on the fitted dose curve; in most records, active means well fitted curve in the direction sought with a large enough effect; inactive means no such curve, though single readings can be large or run the other way.
# Molecular target: Lysosomal alpha-glucosidase (Homo sapiens) (UniProt P10253)
# Experiment: qHTS Assay for Inhibitors and Activators of N370S glucocerebrosidase as a Potential Chaperone Treatment of Gaucher Disease: Alpha-Glucosidase Counterscreen
# Settings: purified human alpha-glucosidase, 4MU-alpha-glucoside fluorescence
# Excerpt: NIH Chemical Genomics Center [NCGC] NIH Molecular Libraries Probe Production Centers Network [MLPCN] MLPCN Grant: MH086442-01 Assay Submitter (PI): Wei Zheng Glucocerebrosidase (GC) catalyzes the hydrolysis of beta-glucocerebroside to glucose and ceramide in lysosomes. Mutations in the glucocerebrosidase gene result in Gaucher disease, an autosomal recessive lysosomal storage disorder. Many of the mutations encountered in patients with Gaucher disease are missense alterations that may cause misfolding, decreased stability and/or mistrafficking of this lysosomal protein. […] These inhibitors include iminosugar analogs and three non-iminosugar inhibitors identified from a previous HTS of 62,000 compounds with the wild type recombinant enzyme. However, the enhancement of enzyme activity by the chaperone action of an enzyme inhibitor must be balanced against the direct inhibition of the enzyme. An enzyme activator could also function as a chaperone by binding to the enzyme and helping to correct its misfolding and mistrafficking. While activators for GC have not yet been identified, they may have better therapeutic potential than inhibitors. Therefore the discovery and development of chemical activators may provide a new strategy for the chaperone therapy. To characterize compound selectivity, selected hits from the primary screen were screened against purified alpha-glucosidase, a related sugar hydrolase. Alpha-glucosidase is responsible for hydrolysis of terminal, non-reducing 1,4-linked alpha-D-glucose residues with release of alpha-D-glucose.
# NCGC Assay Protocol Summary: This is a fluorogenic enzyme assay with 4-methylumbelliferyl-alpha-D-[…] as the substrate and human alpha-glucosidase as the enzyme preparation. Upon the hydrolysis of this fluorogenic substrate, the resulting product, 1. 4-methyllumbelliferone, can be excited at 365 nm and emits at 440 nm which can be detected by a standard fluorescence plate reader. Data were normalized to the controls for basal activity (without enzyme) and 100% activity (with enzyme). The AC50 values were determined from concentration-response data modeled with the standard Hill equation. Assay buffer: 50 mM citric acid (titrated with potassium phosphate to pH 5.0), 0.005% Tween-20, pH 5.0. (pH 5.0 is an optimal condition for this enzyme assay) 1536-well assay protocol for the human alpha-glucosidase: (1) Add 2 ul/well of enzyme (4 nM final) (2) Add 23 nL compounds in DMSO solution. The final titration was 0.7 nM to 77 uM. (3) Add 1 ul of substrate (400 uM final) (4) Incubate at room temperature for 20 min. (5) Add 2 ul stop solution (1M NaOH and 1M Glycine mixture, pH 10) (6) Detect the assay plate in a ViewLux plate reader (PerkinElmer) with Ex=365 nm and Em=440nm. Keywords: Alpha-glucosidase, Pompe Disease, pharmacological chaperone, chaperone therapy, high throughput screening, alpha-glucosidase inhibitor, MLSMR, MLSCN, NIH Roadmap, qHTS and NCGC
row,SMILES,max response
1,NS(=O)(=O)c1ccc(S(=O)(=O)N2CCN(c3nc(-c4cccs4)nc4ccccc34)CC2)cc1,-10.5% (inactive)
2,Cc1ccc(S(=O)(=O)N2CCN(c3nc(-c4cccs4)nc4ccccc34)CC2)cc1,-8.42% (inactive)
3,N#Cc1ccccc1S(=O)(=O)N1CCN(c2nc(-c3ccccc3)nc3ccccc23)CC1,-12.3% (inactive)
4,O=S(=O)(c1ccccc1)N1CCN(c2nc(-c3ccc(F)cc3)nc3cc(Cl)ccc23)CC1,-8.72% (inactive)
5,O=S(=O)(c1ccc2c(c1)OCCO2)N1CCN(c2nc(-c3cccs3)nc3ccccc23)CC1,-3.67% (inactive)
6,O=S(=O)(c1ccc(F)cc1)N1CCN(c2nc(-c3ccccc3)nc3cc(Cl)ccc23)CC1,-12.7% (inactive)
7,COc1ccc(S(=O)(=O)N2CCN(c3nc(-c4cccs4)nc4ccccc34)CC2)cc1OC,-12% (inactive)
8,NS(=O)(=O)c1ccc(S(=O)(=O)N2CCN(c3nc(-c4ccccc4)nc4ccccc34)CC2)cc1,-7.36% (inactive)
9,O=[N+]([O-])c1cccc(S(=O)(=O)N2CCN(c3nc(-c4cccs4)nc4ccccc34)CC2)c1,-3.53% (inactive)
10,O=S(=O)(c1ccc2c(c1)CCCC2)N1CCN(c2nc(-c3cccs3)nc3ccccc23)CC1,-7.5% (inactive)
11,COc1ccc(S(=O)(=O)N2CCN(c3nc(-c4cccs4)nc4ccccc34)CC2)cc1,-3.66% (inactive)
12,O=S(=O)(c1ccc(Cl)cc1)N1CCN(c2nc(-c3cccs3)nc3ccccc23)CC1,-6.67% (inactive)
13,O=[N+]([O-])c1ccccc1S(=O)(=O)N1CCN(c2nc(-c3ccccc3)nc3ccccc23)CC1,-3% (inactive)
14,Cc1ccc(S(=O)(=O)N2CCN(c3nc(-c4ccccc4)nc4ccccc34)CC2)cc1,-13.1% (inactive)
15,O=S(=O)(c1ccc(Cl)cc1)N1CCN(c2nc(-c3cccc(Br)c3)nc3ccccc23)CC1,-4.16% (inactive)
16,COc1ccc(-c2nc(N3CCN(S(=O)(=O)c4ccccc4)CC3)c3ccccc3n2)cc1,-7.46% (inactive)
17,O=S(=O)(c1cccc(Br)c1)N1CCN(c2nc(-c3cccs3)nc3ccccc23)CC1,-9.65% (inactive)
18,S=C(NCCCc1cnc[nH]1)NCCCN(Cc1ccc(Cl)c(Cl)c1)c1ccc(Br)cn1,-4.15% (inactive)
19,Cc1ccc(S(=O)(=O)N2CCN(c3nc(-c4ccc(F)cc4)nc4cc(Cl)ccc34)CC2)cc1,-4.96% (inactive)
20,O=[N+]([O-])c1ccc(S(=O)(=O)N2CCN(c3nc(-c4ccccc4)nc4ccccc34)CC2)cc1,-3.59% (inactive)
21,CCOC(=O)c1ccc(S(=O)(=O)N2CCN(c3nc(-c4cccs4)nc4ccccc34)CC2)cc1,-8.25% (inactive)
22,O=[N+]([O-])c1ccccc1S(=O)(=O)N1CCN(c2nc(-c3cccs3)nc3ccccc23)CC1,-3.63% (inactive)
23,O=S(=O)(c1ccc(C(F)(F)F)cc1)N1CCN(c2nc(-c3ccccc3)nc3ccccc23)CC1,-6.24% (inactive)
24,O=S(=O)(c1ccccc1)N1CCN(c2nc(-c3cccs3)nc3ccccc23)CC1,-12.9% (inactive)
25,O=[N+]([O-])c1ccc(S(=O)(=O)N2CCN(c3nc(-c4cccs4)nc4ccccc34)CC2)cc1,-5.9% (inactive)
26,CC(C)(C)c1ccc(S(=O)(=O)N2CCN(c3nc(-c4ccccc4)nc4ccccc34)CC2)cc1,-7.51% (inactive)
27,O=S(=O)(c1ccc2c(c1)OCCO2)N1CCN(c2nc(-c3ccccc3)nc3ccccc23)CC1,-3.22% (inactive)
28,O=S(=O)(c1ccc(OC(F)(F)F)cc1)N1CCN(c2nc(-c3ccccc3)nc3ccccc23)CC1,-5.72% (inactive)
29,O=S(=O)(c1cccc(Cl)c1)N1CCN(c2nc(-c3ccccc3)nc3ccccc23)CC1,-3.54% (inactive)
30,N#Cc1ccc(S(=O)(=O)N2CCN(c3nc(-c4ccccc4)nc4ccccc34)CC2)cc1,-5.2% (inactive)
